Drawing on PubChem BioAssay (Tox21), this text covers outcome, Potency and max activation for ten molecules.

Several values for one entry are separate records, joined by “and”; a condition that tells them apart may be missing. Identical values can stand only once. Results filed as inconclusive are left out. Some structures have more than one record in an assay (separate samples or runs), and their calls can disagree. Activity calls are given as the source filed them. Unless noted, calls follow the shape of the dose curve; as a rule, active = well fitted curve in the direction sought with a large enough effect in the repeat runs; inconclusive = weak or mixed curves; inactive = no such curve, though single readings can be large; an effect the other way counts as inactive or inconclusive.

Assay [1] in a line: Caspase-3/7 induction in CHO-K1 cells by small molecules, qHTS assay (AID 1346980). Also: nearly all actives have a fitted effect of over 15% in size. Summed up:
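Wild-type CHO-K1 cells exposed to compounds for 17hr at 37 C, 5% CO2. Caspase-3/7 activity then measured by Caspase-Glo 3/7 luminescence after 30min at room temperature.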
In general terms: In qHTS, concentration-response curves come from the screen itself.

The nature of assay [2]: Caspase-3/7 induction in HepG2 cells by small molecules, qHTS cell viability counter screen (AID 1346981). Also: series mostly up to about 92 µM; nearly all actives have a fitted effect of over 30% in size. Summed up:
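Treatment of HepG2 cells with DMSO-delivered compounds ran 16 hr at 37 C following a 5-hr pre-incubation of 2,000 cells/well. CellTiter-Fluor fluorescence, read after 1 hr, served as the viability measure in a qHTS format.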

For assay [3], the target named is Nuclear receptor subfamily 1 group I member 2 (Homo sapiens) (UniProt O75469). Put plainly: Human pregnane X receptor (PXR) small molecule agonists, qHTS assay (AID 1346982). Also: nearly all actives have a fitted effect of over 35% in size. Also: potency is read from the fitted curve at half-maximal effect. Summed up:
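Stable HepG2 line reporting PXR-mediated CYP3A4 expression via luciferase. Treatment: 24 hr with compounds in DMSO at 37 C. Detection: ONE-Glo luminescence.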

For assay [4], the target named is Acetylcholinesterase (Homo sapiens) (UniProt P22303). Put plainly: Acetylcholinesterase (AChE) small molecule antagonists: colormetric cell-based qHTS assay (AID 1347395; calls by dose curve; also: nearly all actives have a fitted effect of over 30% in size). Summed up:
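After overnight attachment at 37 C, SH-SY5Y cells get 30 min compound exposure; detection cocktail (acetylthiocholine, DTNB) then incubates 90 min at 37 C, and absorbance reflects AChE-generated thiocholine.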

For assay [5] the target is unchanged. Put plainly: Acetylcholinesterase (AChE) small molecule antagonists: enzyme-based qHTS assay (AID 1347397; calls by dose curve; also: nearly all actives have a fitted effect of over 55% in size). Particulars: Potency: AChE enzyme activity inhibition. Summed up:
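Colorimetric DTNB read-out of thiocholine released from acetylthiocholine by recombinant human AChE (50 mU/mL as dispensed). Compounds were preincubated 30 min at RT before substrate/DTNB addition, with a 10 min RT reaction.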

Assay [6] has the same target. Put plainly: Acetylcholinesterase (AChE) small molecule antagonists: fluorescence cell-based qHTS assay (AID 1347398; calls by dose curve; also: nearly all actives have a fitted effect of over 50% in size). To be noted: Potency: AChE activity. Summed up: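 SH-SY5Y, 2,000 cells/well, attached overnight; cmpd 30 min 37 C; acetylthiocholine/Thiolite Green cocktail 40 min RT; fluorescence Ex/Em 490/520 nm.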
Assay [7] has as its target Cytochrome P450 2D6 (Homo sapiens) (UniProt P10635). Put plainly: Cytochrome P450 Family 2 Subfamily D Member 6 (CYP2D6) small molecule antagonists: luciferase reporter qHTS assay (AID 1671196). Also: series mostly up to about 120 µM; nearly all actives have a fitted effect of over 50% in size. Summed up:
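Chemicals tested for interference with CYP2D6 activity; proluciferin substrate, NADPH regeneration, 1 h at room temperature, luminescent detection.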
A general note: A reporter such as luciferase makes a cellular process visible.

The target of assay [8] is Cytochrome P450 2C19 (Homo sapiens) (UniProt P33261). Put plainly: Cytochrome P450 Family 2 Subfamily C Member 19 (CYP2C19) small molecule antagonists: luciferase reporter qHTS assay (AID 1671197). Also: nearly all actives have a fitted effect of over 65% in size. Also: potency is read from the fitted curve at half-maximal effect. Summed up: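 Quantitative high-throughput screen of the Tox21 library using CYP2C19 with proluciferin substrate. Reaction: NADPH regeneration, 37C, 1 h, after 10 min compound preincubation at room temperature. Readout: luminescence.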
Chain of Cytochrome P450 2C19 (Homo sapiens) (P33261 whole entry, looked up): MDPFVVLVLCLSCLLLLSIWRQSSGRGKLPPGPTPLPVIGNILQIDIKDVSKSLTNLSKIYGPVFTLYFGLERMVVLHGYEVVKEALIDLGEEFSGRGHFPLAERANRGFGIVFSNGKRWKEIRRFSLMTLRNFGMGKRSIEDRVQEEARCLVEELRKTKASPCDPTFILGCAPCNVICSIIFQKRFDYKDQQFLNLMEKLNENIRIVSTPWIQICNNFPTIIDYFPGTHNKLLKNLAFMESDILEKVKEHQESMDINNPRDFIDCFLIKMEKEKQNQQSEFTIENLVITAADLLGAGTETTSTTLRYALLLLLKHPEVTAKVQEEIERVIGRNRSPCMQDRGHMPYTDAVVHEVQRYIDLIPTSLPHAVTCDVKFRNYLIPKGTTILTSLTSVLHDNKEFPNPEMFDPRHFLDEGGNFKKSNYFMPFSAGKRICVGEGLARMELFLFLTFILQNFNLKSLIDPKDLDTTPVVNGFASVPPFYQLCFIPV

In assay [9] the target is Cytochrome P450 2C9 (Homo sapiens) (UniProt P11712). Put plainly: Cytochrome P450 Family 2 Subfamily C Member 9 (CYP2C9) small molecule antagonists: luciferase reporter qHTS assay (AID 1671198). Also: nearly all actives have a fitted effect of over 50% in size. Also: potency is read from the fitted curve at half-maximal effect. Summed up:
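P450-Glo proluciferin substrate with CYP2C9 enzyme; 10 min RT preincubation, then NADPH regeneration 1 h at 37C; luciferin detection reagent 20 min RT, luminescence in relative luminescence units.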

The target of assay [10] is Cytochrome P450 3A4 (Homo sapiens) (UniProt P08684). Put plainly: Cytochrome P450 Family 3 Subfamily A Member 4 (CYP3A4) small molecule antagonists: luciferase reporter qHTS assay (AID 1671201). Also: series mostly up to about 120 µM; nearly all actives have a fitted effect of over 50% in size. Summed up: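 CYP3A4 activity was followed with a P450-Glo proluciferin substrate. Test compounds in DMSO were preincubated 10 min; NADPH regeneration then ran 1 h, and light output was read 20 min after detection reagent.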
Chain of Cytochrome P450 3A4 (Homo sapiens) (P08684 whole entry, looked up): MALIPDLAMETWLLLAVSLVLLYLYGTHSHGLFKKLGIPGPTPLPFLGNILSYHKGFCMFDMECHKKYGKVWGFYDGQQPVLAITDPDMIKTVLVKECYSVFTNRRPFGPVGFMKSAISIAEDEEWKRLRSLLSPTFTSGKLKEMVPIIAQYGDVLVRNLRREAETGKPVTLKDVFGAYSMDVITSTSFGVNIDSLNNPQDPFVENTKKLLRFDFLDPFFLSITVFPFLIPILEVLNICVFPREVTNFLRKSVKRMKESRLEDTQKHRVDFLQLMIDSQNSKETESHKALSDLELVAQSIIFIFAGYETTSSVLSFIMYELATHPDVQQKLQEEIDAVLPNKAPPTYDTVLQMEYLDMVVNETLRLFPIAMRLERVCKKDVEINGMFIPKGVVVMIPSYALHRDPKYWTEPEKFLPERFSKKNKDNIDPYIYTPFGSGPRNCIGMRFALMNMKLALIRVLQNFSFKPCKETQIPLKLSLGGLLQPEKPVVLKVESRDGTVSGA

Assay [11] concerns the target Nuclear receptor subfamily 1 group I member 2 (Rattus norvegicus) (UniProt Q9R1A7). Put plainly: Rat pregnane X receptor (rPXR) activation by small molecules, qHTS assay (AID 1346983). Also: nearly all actives have a fitted effect of over 20% in size. To be noted: rPXR luciferase reporter cells, One-Glo luminescence, 24 h; stronger effect = higher value. Summed up: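 Cell-based rPXR activation assay: rPXR cells, 2,000 per well, rested 5hr at 37 C, then exposed to compounds in DMSO for 24 hr at 37 C. Luciferase activity read by One-Glo luminescence after 30 min at room temperature.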

The target of assay [12] is Nuclear receptor subfamily 1 group I member 2 (Homo sapiens) (UniProt O75469). Put plainly: CYP3A4 induction through human pregnane X receptor (PXR) by small molecules, qHTS assay (AID 1346984). Also: nearly all actives have a fitted effect of over 40% in size. Summed up: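 After 24 h at 37C with compound, DPX-2 cells (HepG2, co-transfected PXR response element and CYP3A4 promoter-luciferase) got 3uM final P450-Glo Luciferin-IPA for 3 h; One-Glo luminescence followed.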
Chain of Nuclear receptor subfamily 1 group I member 2 (Homo sapiens) (O75469 whole entry, looked up): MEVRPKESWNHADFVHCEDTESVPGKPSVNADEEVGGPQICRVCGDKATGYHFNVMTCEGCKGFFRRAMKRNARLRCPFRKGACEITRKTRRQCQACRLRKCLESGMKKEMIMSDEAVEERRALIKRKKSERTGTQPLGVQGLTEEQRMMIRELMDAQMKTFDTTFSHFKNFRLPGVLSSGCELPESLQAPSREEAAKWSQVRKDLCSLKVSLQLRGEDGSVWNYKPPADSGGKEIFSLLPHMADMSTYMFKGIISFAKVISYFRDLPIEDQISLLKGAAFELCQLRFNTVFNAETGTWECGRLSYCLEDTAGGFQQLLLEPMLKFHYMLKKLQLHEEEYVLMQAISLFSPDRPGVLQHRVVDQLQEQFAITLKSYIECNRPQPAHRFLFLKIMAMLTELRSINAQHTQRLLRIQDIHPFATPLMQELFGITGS

Assay [13] has the same target. Put plainly: Human pregnane X receptor (PXR) activation by small molecules, qHTS assay (AID 1346985). Also: nearly all actives have a fitted effect of over 40% in size. Summed up: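 DPX-2 cells (HepG2 co-transfected with a PXR response element and a CYP3A4-promoter luciferase construct) were seeded at 2,000 per well, rested 5 hr at 37C, then exposed to DMSO-dissolved compounds for 24 hr. Activation was read as luciferase luminescence.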

The target in assay [14] is Acetylcholinesterase (Homo sapiens) (UniProt P22303). Put plainly: Acetylcholinesterase (AChE) small molecule antagonists: enzyme-based qHTS assay with human liver microsomes (AID 1347399; calls by dose curve; also: nearly all actives have a fitted effect of over 60% in size). To be noted: Potency: qHTS inhibition. Summed up:
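Recombinant human AChE (50 mU/mL in the enzyme mix) and human liver microsomes (0.25 mg/mL final) were preincubated with compound and NADPH (0.25 mg/mL final) for 30 min at 37 C. Acetylthiocholine/DTNB was then added; thiocholine was read colorimetrically after 10 min at room temperature.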

Assay [15] deals with Cytochrome P450 1A2 (Homo sapiens) (UniProt P05177). Put plainly: Cytochrome P450 Family 1 Subfamily A Member 2 (CYP1A2) small molecule antagonists: luciferase reporter qHTS assay (AID 1671199). Also: nearly all actives have a fitted effect of over 50% in size. Also: potency is read from the fitted curve at half-maximal effect. Summed up: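 Read-out is luminescence from luciferin detection reagent (20 min) proportional to CYP1A2 activity; compounds in DMSO preincubated 10 min with enzyme and proluciferin substrate, then NADPH regeneration solution, 1 h, room temperature.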
Chain of Cytochrome P450 1A2 (Homo sapiens) (P05177 whole entry, looked up): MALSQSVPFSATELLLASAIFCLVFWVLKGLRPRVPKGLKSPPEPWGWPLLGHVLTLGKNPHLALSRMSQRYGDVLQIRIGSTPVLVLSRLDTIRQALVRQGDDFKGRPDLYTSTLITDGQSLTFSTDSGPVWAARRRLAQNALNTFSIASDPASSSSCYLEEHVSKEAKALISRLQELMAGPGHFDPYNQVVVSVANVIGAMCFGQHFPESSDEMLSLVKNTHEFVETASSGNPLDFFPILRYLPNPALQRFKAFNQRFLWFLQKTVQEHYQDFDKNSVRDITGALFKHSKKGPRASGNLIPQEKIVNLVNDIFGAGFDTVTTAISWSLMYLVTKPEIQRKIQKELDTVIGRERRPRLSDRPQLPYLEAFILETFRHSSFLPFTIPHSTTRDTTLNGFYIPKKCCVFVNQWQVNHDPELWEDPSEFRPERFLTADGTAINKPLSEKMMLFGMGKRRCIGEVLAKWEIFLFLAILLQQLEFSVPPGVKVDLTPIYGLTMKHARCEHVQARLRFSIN

In assay [16] the target is Voltage-gated inwardly rectifying potassium channel KCNH2 (Homo sapiens) (UniProt Q12809). Put plainly: Human Ether-a-go-go-Related Gene (hERG) channel small molecule antagonists: fluorescence cell-based qHTS assay (AID 1671200). Summed up: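 In this thallium-flux screen, overnight-cultured U2OS cells bearing the channel are dye-loaded in darkness for an hour, rested 10 min at room temperature, and then monitored kinetically at 480/540 nm for two minutes post-stimulus.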
Chain of Voltage-gated inwardly rectifying potassium channel KCNH2 (Homo sapiens) (Q12809 whole entry, looked up): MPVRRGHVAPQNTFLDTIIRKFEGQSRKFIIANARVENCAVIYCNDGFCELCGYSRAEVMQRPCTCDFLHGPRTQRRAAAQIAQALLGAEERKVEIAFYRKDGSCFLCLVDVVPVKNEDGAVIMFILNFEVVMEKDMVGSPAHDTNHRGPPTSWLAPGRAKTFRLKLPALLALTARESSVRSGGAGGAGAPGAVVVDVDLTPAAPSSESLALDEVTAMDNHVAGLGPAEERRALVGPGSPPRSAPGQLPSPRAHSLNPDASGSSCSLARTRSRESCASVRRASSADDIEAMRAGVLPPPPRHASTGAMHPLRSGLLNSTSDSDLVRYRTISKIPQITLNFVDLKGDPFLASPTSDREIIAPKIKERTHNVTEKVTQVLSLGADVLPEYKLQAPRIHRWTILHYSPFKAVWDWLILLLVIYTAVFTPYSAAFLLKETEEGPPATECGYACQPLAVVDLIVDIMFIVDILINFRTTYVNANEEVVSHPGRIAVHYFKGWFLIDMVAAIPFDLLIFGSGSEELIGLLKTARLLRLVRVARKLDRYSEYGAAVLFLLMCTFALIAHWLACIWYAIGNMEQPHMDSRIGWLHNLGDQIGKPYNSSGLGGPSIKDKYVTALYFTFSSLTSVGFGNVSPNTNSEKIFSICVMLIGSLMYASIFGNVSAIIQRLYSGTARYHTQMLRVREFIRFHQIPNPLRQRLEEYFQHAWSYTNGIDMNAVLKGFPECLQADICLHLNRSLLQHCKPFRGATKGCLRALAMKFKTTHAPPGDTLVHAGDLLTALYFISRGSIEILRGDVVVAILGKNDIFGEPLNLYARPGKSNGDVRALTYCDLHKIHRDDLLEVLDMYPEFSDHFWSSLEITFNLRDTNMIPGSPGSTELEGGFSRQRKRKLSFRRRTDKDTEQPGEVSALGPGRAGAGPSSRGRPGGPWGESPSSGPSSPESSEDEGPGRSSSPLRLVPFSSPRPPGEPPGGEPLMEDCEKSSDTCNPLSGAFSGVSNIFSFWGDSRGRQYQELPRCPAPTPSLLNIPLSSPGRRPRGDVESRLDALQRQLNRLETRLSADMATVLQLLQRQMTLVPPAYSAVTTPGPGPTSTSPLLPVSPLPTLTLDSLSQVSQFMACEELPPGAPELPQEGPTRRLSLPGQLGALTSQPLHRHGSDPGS
A general note: hERG is a cardiac potassium channel; its block is linked to QT prolongation.
% is scaled to controls: 0 for no effect and ±100 for the full control effect.

Chain of Acetylcholinesterase (Homo sapiens) (P22303 whole entry, looked up): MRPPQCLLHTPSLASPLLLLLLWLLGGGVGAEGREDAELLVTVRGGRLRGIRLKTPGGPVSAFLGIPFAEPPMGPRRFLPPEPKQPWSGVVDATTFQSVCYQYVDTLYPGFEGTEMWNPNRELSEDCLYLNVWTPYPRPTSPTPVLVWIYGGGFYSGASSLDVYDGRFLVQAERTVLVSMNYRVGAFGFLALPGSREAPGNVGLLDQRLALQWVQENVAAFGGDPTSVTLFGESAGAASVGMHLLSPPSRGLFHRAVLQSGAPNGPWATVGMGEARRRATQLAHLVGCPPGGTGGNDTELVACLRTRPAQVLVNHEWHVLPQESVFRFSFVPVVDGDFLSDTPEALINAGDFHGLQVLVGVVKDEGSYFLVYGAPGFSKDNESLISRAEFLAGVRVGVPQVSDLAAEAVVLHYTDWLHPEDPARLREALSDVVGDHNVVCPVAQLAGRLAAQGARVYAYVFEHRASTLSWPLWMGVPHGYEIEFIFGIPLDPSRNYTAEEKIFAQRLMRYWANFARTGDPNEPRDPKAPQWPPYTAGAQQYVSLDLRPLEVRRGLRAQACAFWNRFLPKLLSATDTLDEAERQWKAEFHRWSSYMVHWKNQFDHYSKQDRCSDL
Chain of Cytochrome P450 2C9 (Homo sapiens) (P11712 whole entry, looked up): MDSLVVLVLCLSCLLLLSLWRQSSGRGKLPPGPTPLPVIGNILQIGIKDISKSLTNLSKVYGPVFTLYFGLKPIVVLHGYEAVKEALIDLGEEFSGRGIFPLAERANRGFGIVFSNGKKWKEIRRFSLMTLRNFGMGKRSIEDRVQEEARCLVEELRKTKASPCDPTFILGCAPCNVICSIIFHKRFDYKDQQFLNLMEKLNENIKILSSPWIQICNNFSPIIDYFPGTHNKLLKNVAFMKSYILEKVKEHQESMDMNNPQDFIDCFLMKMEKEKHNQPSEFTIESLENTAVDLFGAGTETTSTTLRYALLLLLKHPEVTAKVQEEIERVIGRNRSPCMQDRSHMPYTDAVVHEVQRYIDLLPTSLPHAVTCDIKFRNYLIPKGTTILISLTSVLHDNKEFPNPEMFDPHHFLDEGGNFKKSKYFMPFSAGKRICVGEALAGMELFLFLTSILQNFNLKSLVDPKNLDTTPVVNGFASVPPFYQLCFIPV
Chain of Cytochrome P450 2D6 (Homo sapiens) (P10635 whole entry, looked up): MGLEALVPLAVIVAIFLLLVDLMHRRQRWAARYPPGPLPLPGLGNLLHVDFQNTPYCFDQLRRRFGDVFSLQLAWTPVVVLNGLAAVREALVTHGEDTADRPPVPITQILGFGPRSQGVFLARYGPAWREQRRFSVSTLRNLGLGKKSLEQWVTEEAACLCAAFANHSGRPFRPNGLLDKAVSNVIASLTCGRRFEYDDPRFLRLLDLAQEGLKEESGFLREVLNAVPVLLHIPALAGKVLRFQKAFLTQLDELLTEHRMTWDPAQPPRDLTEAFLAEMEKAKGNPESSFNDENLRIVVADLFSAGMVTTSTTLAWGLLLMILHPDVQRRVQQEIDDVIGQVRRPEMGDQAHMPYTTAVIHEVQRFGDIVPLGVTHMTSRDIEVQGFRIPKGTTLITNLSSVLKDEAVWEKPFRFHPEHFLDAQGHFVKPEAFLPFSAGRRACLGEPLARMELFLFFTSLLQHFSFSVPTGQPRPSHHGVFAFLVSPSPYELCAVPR

As for `C1CC2OC2CC1C1CO1` (configuration not stated), in [1], the outcome was inactive. The Potency entry in [2], in assay [3], in assay [4], in assay [5], in assay [6] and in [7] was “inactive” in each case. Moreover, the Potency entry in assay [9] and in assay [10] was “inactive” in each case. The Potency in assay [8] is 69.7 µM (active).
For the molecule `O=[N+]([O-])c1ccccc1`, the molecule was called inactive in assay [1] and in [12]. The Potency entry in assay [3], in assay [13], in assay [4], in assay [5], in assay [6] and in assay [14] was “inactive” throughout. Besides, the Potency entry in assay [8], in assay [15], in assay [16] and in assay [10] was “inactive” throughout. For the same molecule, in assay [11], the max activation was 7.19% (inactive).
Take `CC(NC(C)(C)C)C(=O)c1cccc(Cl)c1` (configuration not stated): the call in assay [1] was inactive. Also, the Potency entry in [2], in assay [9] and in [10] was “inactive” in each case. In addition, the max activation in assay [11] was -1.59% (inactive).
Regarding `CN(C)N=O`, in [1], the outcome was inactive. The Potency result in assay [2], in [3], in assay [5], in assay [6], in assay [7] and in assay [8] was “inactive” in each case. Also, the Potency result in [15], in assay [16] and in assay [10] was “inactive” throughout.
Take `Oc1ccccc1Cl`: the outcome in assay [1] was inactive. The Potency entry in [2], in assay [3], in assay [5], in [6], in [14] and in assay [7] was “inactive” throughout. Also, the Potency result in [8], in [9] and in assay [10] was “inactive” throughout.
With `CC(C)OC(=O)Nc1cccc(Cl)c1`, the molecule was called inactive in assay [1]. The Potency result in assay [2], in assay [5], in assay [6], in [14], in [7] and in assay [10] was “inactive” throughout. The Potency in assay [3] was 38 µM (active) and 48.6 µM (active); in [8], 24.8 µM (active) and 31.7 µM (active); in assay [9], 55.6 µM (active) and 71 µM (active); in assay [15], 9.89 µM (active) and 8.94 µM (active).
For `C1CN2CCN1CC2`, the molecule was classed as inactive in [1]. For the same molecule, the Potency result in [3], in assay [4], in [5], in assay [6], in assay [14] and in [7] was “inactive” in each case. Also, the Potency result in [8], in assay [9], in assay [16] and in assay [10] was “inactive” in each case.
`O=c1[nH]c2ccccc2c(=O)o1`: the molecule was classed as inactive in assay [1]. Moreover, the Potency result in assay [3], in assay [5], in assay [6], in assay [7], in assay [8] and in assay [10] was “inactive” in each case. In addition, in assay [15], the Potency result was “inactive and 35.6 µM (active)”.
Consider `COC(=O)c1ccccc1C(=O)OC`, for which the outcome in assay [1] was inactive. Besides, the Potency result in assay [3], in assay [5], in [6], in [14], in assay [7] and in assay [10] was “inactive” throughout. Further, the Potency in assay [8] was 71.4 µM (active); in assay [15], 31.9 µM (active) and 25.2 µM (active).
In the case of `CC1C=[C-]C=C1.[C-]#[O+].[C-]#[O+].[C-]#[O+].[Mn]`, in [1], the outcome was inactive. Further, the Potency in [3] is 54.5 µM (active) and 19.2 µM (active). Besides, the Potency entry in assay [4], in assay [5], in [6], in assay [14], in assay [8] and in assay [9] was “inactive” throughout. For the same molecule, the Potency entry in assay [16] and in assay [10] was “inactive” each time.
